Measured values published in PubChem BioAssay AID624351 (Southern Research Specialized Biocontainment Screening …, 2012).
Screen size: about 2,400 compounds; about 1,400 (58%) were called active.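 How the source made its calls: active means inhibition of 30% or more at any tested dose; inconclusive means primary hits over the limit that were never retested; inactive means the rest.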 So high a share suggests a set chosen from earlier hits. Some of the results follow.

Test: coupled detection enzyme interference, dose response, artefact control for MgcRacGAP inhibitor project, biochemical, coupled enzyme counter-screen (AID 624351);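 further: signal is the ADP detection kit reading of free GDP without any GAP enzyme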
Conditions: ADP Hunter coupled enzyme counter-screen, fluorescence, no MgcRacGAP; series mostly up to 80 µM

SMILES	IC50
CC1N(C)c2cccc3cccc(c23)N1C	21 µM (active)
O=C1Nc2ccccc2C1=Nc1ccc2[nH]c3ccccc3c2c1	23.4 µM (active)
CCc1ccc(O)c(N=Cc2cccc(C)c2O)c1	50.5 µM (active)
Cc1cccn2c(=S)[nH]nc12	13.4 µM (active)
C=CCNC(=O)CN1CCN(C(c2ccccc2)c2ccccc2)CC1	inactive
Cn1cccc1/C=N/N1CCN(c2ccccc2)CC1	78.7 µM (active)
CC(=O)Nc1ccc(OC(=O)c2cc3ccccc3oc2=O)cc1	inactive
Nc1ccc2c(c1)C(=O)c1cc(N)c(Cl)cc1-2	49.2 µM (active)
COCc1cc(S(=O)c2ccc(Cl)cc2)nc(C)n1 (stereo not given)	inactive
NS(=O)(=O)c1ccc(Nc2nc(-c3ccc(O)cc3)cs2)cc1	20.9 µM (active)
Oc1ccc(/C=N/n2c(-c3ccco3)csc2=Nc2cccnc2)c(O)c1	34.3 µM (active)
C=CCOc1ccccc1CN1CCCN(C)CC1	inactive
COc1ccc(CCNC(=O)CNCC(c2ccccc2)N(C)C)cc1OC (stereo not given)	inactive
O=C(O)C1CCN(Cc2cnn(-c3ccccc3)c2-n2cccc2)CC1	inactive
C=CCc1ccc(OCCOCCNCCCC)c(OC)c1	inactive
COc1ccc(/C=N/N2CCN(C)CC2)cc1O	42.6 µM (active)
O=C(CN1CCOCC1)Nc1ccc2c(c1)OCCO2	inactive
CC(=O)N1CCN(c2ccc(NCc3cccc(C)c3)cc2)CC1	7.75 µM (active)
O=C1c2ccccc2C(=O)N1/N=C/c1ccc(O)c(O)c1	33.2 µM (active)
CCOc1cc(NC(=O)c2ccccc2C(=O)O)c(OCC)cc1NC(=O)c1ccccc1F	65.3 µM (active)
COc1ccc2c(/C=N/Nc3ccc(C(=O)O)cc3)c[nH]c2c1	58.5 µM (active)
COc1cc2c(cc1N)-c1ccc(N)cc1C2	36.1 µM (active)
COc1cc(/C=N/NC(=O)Cc2nnc(NC(=O)c3ccccc3)s2)ccc1O	inactive
COc1cccc(CNCc2ccccc2Br)c1OC	inactive

SMILES	IC50
COc1ccc(/C=N/NC(=O)CN2CCCCCCC2)c(C)c1C	inactive
CCc1ccc(OCCOCCN2CCN(C)CC2)cc1	inactive
CCN1CCN(c2ccc(N=Cc3ccc(O)cc3O)cc2)CC1	38.2 µM (active)
CCC(C)n1c(=S)[nH]c2c(sc3ccc([N+](=O)[O-])cc32)c1=O (stereo not given)	58.8 µM (active)
N#CCCN(CCC#N)c1nncs1	inactive
O=C(c1ccccc1)N1CCN(C2CCCCC2)CC1	inactive
CCOC(=O)C1CCN(Cc2cccc(Oc3ccccc3)c2)CC1	inactive
Nc1ccc(N2CCN(c3ccc(Cl)c(Cl)c3)CC2)cc1	20.5 µM (active)
CC(C)CN(Cc1c(O)ccc2ccccc12)CC(C)C	53.2 µM (active)
O=[N+]([O-])c1cc(Br)c(O)c(C=Nc2ccc(N3CCOCC3)cc2)c1	13.4 µM (active)
CC(=O)Nc1cccc(NC(=O)c2cccc(-c3ccc(O)cc3)c2)c1	59.1 µM (active)
CCN(CC)CCNCC(=O)Nc1ccc(Oc2ccccc2)cc1	inactive
CCOC(=O)C1CCCN(C(=S)Nc2ccc(Nc3ccccc3)cc2)C1 (stereo not given)	55.1 µM (active)
COCCCNC(=S)N1CCN(Cc2ccc3c(c2)OCO3)CC1	inactive
CC(NCc1cccc(S(=O)(=O)N(C)C)c1)c1ccc(F)cc1 (stereo not given)	inactive
CC1Cc2ccccc2N1C(=O)CNCCCN(C)C (stereo not given)	inactive
Cc1[nH]nc(-c2ccc(O)c(C)c2O)c1-c1cnn(-c2ccccc2)c1	70.7 µM (active)
COc1cc(/C(C)=N/N2CCN(c3ccccc3OC)CC2)ccc1O	inactive
CCOC(=O)c1c(C)n(-c2ccc(C)cc2)c2ccc(OCC(O)CNCC3CCCO3)cc12 (stereo not given)	inactive
COc1ccc(N)cc1NC(=O)CN1CCOCC1	inactive
COc1ccc(CN2CCC(N(CCc3ccccc3)Cc3ccccc3)CC2)c(OC)c1	inactive
COc1cc(CN2CCN(c3ccccc3F)CC2)cc(OC)c1O	inactive
c1ccc(-c2ccccc2OCCCCn2ccnc2)cc1	inactive
S=c1[nH]c2ccccc2n2c(=S)[nH]nc12	51.8 µM (active)

SMILES	IC50
COc1cc(/C=N/NC(=O)c2cnccn2)ccc1O	25.9 µM (active)
CCOc1ccccc1N1CCN(C/C=C/c2ccc(N(C)C)cc2)CC1	inactive
CCN(c1ccccc1)S(=O)(=O)c1ccc(Cl)c(NC(=O)CN(C)C2CCN(C)CC2)c1	inactive
Nc1ccc(N2CCOCC2)c(Cl)c1	51.3 µM (active)
COc1cc(CNc2ccc3[nH]c(=O)[nH]c3c2)ccc1OCc1ccccc1	inactive
O=C(CN1CCCCCC1)NCC1CCCO1 (stereo not given)	inactive
C#CCOCCOCCOCCNc1nc(N2CCN(C(=O)CCCCCCCCCCNC(=O)[C@@H](CCSC)n3cc(CCO)nn3)CC2)nc(N2CCN(C(=O)CCCCCCCCCCNC(=O)[C@H](CO)n3cc(CCCCCN)nn3)CC2)n1	inactive
CCOc1ccc(N)cc1OC	43.1 µM (active)
CN(C)C=NC1=NN(c2cccc(C(F)(F)F)c2)CC1	39.3 µM (active)
N#CC1=C(S)N(c2ccccc2)C(c2ccc(-c3cccc(Cl)c3)o2)NC1=O (stereo not given)	inactive
CCN(CC)c1ccc(NC(=O)C2CCCC2)cc1	76.8 µM (active)
O=c1c2ccccc2sn1-c1cccc(Cl)c1	inactive
O=C(Nc1ccc(Nc2ccccc2)cc1)C1CC1	55.9 µM (active)
COc1cccc(C(=O)N2CCN(C3CCCCC3)CC2)c1	inactive
Cc1ccc(NCCCCO)cc1C	43.3 µM (active)
COc1cc(/C=C/C(=O)OCC(=O)NCc2ccc(F)cc2)ccc1O	40 µM (active)
CN1C(=O)C2C(c3ccc(N(C)C)cc3)=NN(Cc3ccccc3)C2C1=O (stereo not given)	46.5 µM (active)
COc1ccc(C(=O)N2CCN(C3CCN(Cc4ccccc4)CC3)CC2)cc1OC	inactive
COc1cccc2c3cccc(OC)c3c3[nH]cnc3c12	inactive
COc1ccc(CN2CCC(C(N)=O)CC2)cc1OCc1ccccc1	inactive
COc1cc(/C=C/C(=O)OCC(=O)Nc2c(C)n(C)n(-c3ccccc3)c2=O)ccc1O	53.6 µM (active)
CCc1cc(/C(Cc2ccccn2)=N\O)c(O)cc1O	32.1 µM (active)
